Rows were chosen to be rich in hits. Some 1.6% of all compounds tested hit in one or more screens of this group.
KCNQ2 pot: KCNQ2 (rat) channel potentiation. CHO-K1 KCNQ2, FluxOR thallium flux fluorescence; hits give high values. 310,000 compounds, 0.54% hits. B-score at 10 µM;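 active means fluorescence ratio B-score at least 3 SD of library B-scores, with initial fluorescence B-score within 3 of them, cut at about 5.3 in these data; same plate scores as AID 2156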;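 further: B-score of peak minus minimum over baseline fluorescence ratio after K+ and Tl+ stimulus; positive B-score means potentiation of KCNQ2 with more thallium influx and brighter signal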
KCNQ2 inh: blocks the rat KCNQ2 potassium channel; O88943; CHO-K1 KCNQ2, FluxOR thallium flux, 20 min; hits give low values; B-score at 10 µM; 310,000 compounds, 1.1% hits; AID 2156;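 active means fluorescence ratio B-score at most minus 3 library SDs, with starting brightness B-score within 2 library SDs, cut at about -5.5 in these data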
Kir21 conf inh: confirmation of mouse Kir2.1 potassium channel inhibitors | shares compounds with KCNQ2 pot | Kir2.1-expressing cells, FluxOR thallium flux fluorescence; hits give low values | Tl flux remaining, % of negative control (hits give low values), % at 10 µM | 2,300 compounds, 41% hits | AID 2032;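 active means Primary-screen hit whose thallium flux fell at least 3 control SD below untreated wells in both duplicates, with normal baseline fluorescence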
Target sequence (P35561 whole entry, looked up): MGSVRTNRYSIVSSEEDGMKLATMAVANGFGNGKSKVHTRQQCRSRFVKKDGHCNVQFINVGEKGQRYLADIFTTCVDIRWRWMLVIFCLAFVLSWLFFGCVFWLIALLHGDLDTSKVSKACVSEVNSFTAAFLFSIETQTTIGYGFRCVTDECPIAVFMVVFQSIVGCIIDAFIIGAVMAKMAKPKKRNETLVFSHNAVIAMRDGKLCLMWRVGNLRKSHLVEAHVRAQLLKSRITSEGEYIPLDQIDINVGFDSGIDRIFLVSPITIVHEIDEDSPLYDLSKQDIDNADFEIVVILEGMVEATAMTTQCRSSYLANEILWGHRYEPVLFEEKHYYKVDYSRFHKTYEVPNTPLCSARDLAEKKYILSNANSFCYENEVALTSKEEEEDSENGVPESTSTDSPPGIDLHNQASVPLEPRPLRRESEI
HEK293 ctr: counter-screen for Kir2.1 inhibitors: effect in parental HEK293 cells | AID 2105 | shares compounds with KCNQ2 pot | FluxOR signal as % of negative control (100 = no effect), % at 10 µM | 2,300 compounds, 19% hits | FluxOR thallium flux fluorescence; 0% = unstimulated blank wells;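 active means dye signal at least 3 control SD above or below untreated wells in both duplicates, raw fluorescence within 3, either direction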;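 further: percent is based on the flux ratio of peak minus minimum fluorescence over baseline F0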
CHO-K1 ctr: alters thallium flux in parental CHO-K1 cells, KCNQ2 counter-screen. shares compounds with KCNQ2 pot. FluxOR thallium flux fluorescence; zero = vehicle mean+3SD, 100% = vehicle-minus-blank window. activity increase over 3SD of controls, % at 10 µM. 1,200 compounds, 43% hits;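 active means signal rise of at least 3 SD above the untreated control mean, in both duplicate wells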;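 further: counter screen of KCNQ2 potentiator hits so any rise reflects channel-independent effects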
KCNQ1 pot spec: human KCNQ1 counter-target activity of KCNQ2 potentiators; CHO KCNQ1 stable, FluxOR thallium flux fluorescence; beyond 3SD, as % of vehicle-control signal; activation over 3SD threshold, % at 10 µM; 1,200 compounds, 28% hits; shares compounds with KCNQ2 pot;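 active means fluorescence ratio rise of at least 3 SD of vehicle wells above their mean, in both replicate wells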
KCNQ2 pot conf: rat KCNQ2 channel potentiator confirmation | shares compounds with KCNQ2 pot | CHO-KCNQ2 cells, FluxOR thallium flux fluorescence | potentiation, less the hit threshold, % at 10 µM | 1,200 compounds, 68% hits | AID 2287;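 active means fluorescence ratio rising 3 SD or more over the vehicle control mean in both replicates, plus primary screen hit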;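 further: peak minus minimum thallium fluorescence divided by baseline after K/Tl stimulus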
Kir2-1 sel: selectivity of KCNQ2 potentiators: effect on mouse Kir2.1; shares compounds with KCNQ2 pot; HEK293 Kir2.1, FluxOR thallium flux fluorescence; activity over 3SD threshold, % at 10 µM; 1,200 compounds, 2% hits; AID 2345;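 active means fluorescence ratio rise of at least 3 SD above the vehicle-control mean, seen in both replicates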
KCNQ2 W236L pot: rat KCNQ2 W236L mutant potentiation by KCNQ2 potentiators; current increase over 3SD of negative controls (%), hits give high values, % at 25 µM; AID 2558; CHO KCNQ2-W236L, automated patch clamp current; shares compounds with KCNQ2 pot; 940 compounds, 10% hits;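 active means current increase at least 3 SD of the untreated controls above them in both duplicate recordings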
Each line names hits and unclear results; the compound was inactive in the other large screens (follow-up assays come after a bar, where shown).

CCOC(=O)N1CCN(S(=O)(=O)/C=C/c2ccccc2)CC1	none
Cc1cccc(COCC(Cc2ccccc2)N2CCN(C(=O)c3cccc(Cl)c3)CCC2=O)c1 (stereo not drawn)	none (no result: KCNQ2 pot)
COc1cccc2c1CCc1c-2nc2ccccc2c1C(=O)O	none
CCOC(=O)c1c(CSc2ccccc2)n(C)c2cc(Br)c(O)c(CN(C)C)c12	none (no result: KCNQ2 pot)
CC1=NN(C(N)=S)C(=O)C1N=Nc1ccc(Cl)cc1Cl (stereo not drawn)	KCNQ2 pot 13 | Kir21 conf inh inactive | HEK293 ctr inactive | CHO-K1 ctr inactive | KCNQ1 pot spec inactive | KCNQ2 pot conf inactive | Kir2-1 sel inactive | KCNQ2 W236L pot inactive
Cc1cc(OCC(=O)Nc2ccc(N3CCN(C)CC3)cc2)ccc1Cl	none
CCOC(=O)N1CCN(CCC(=O)Nc2ccc(C)cc2)CC1	none
Cc1ccccc1NC(=O)Cc1nc(COC(=O)c2ccc(Cl)nc2)cs1	none
COCCNC(=O)CSc1ccccc1C(=O)NCC1CCCCC1	none
O=C(/C=C/c1ccc(-c2ccccc2[N+](=O)[O-])o1)c1ccc(F)cc1	none (no result: KCNQ2 pot)
CCOC(=O)C1CCCN(CC(=O)Nc2nccs2)C1 (stereo not drawn)	none (no result: KCNQ2 pot)
S=C(NCc1ccccc1)Nc1nccs1	KCNQ2 pot 8.97 | Kir21 conf inh inactive | HEK293 ctr inactive | CHO-K1 ctr 26.0 | KCNQ1 pot spec inactive | KCNQ2 pot conf inactive | Kir2-1 sel inactive
Cc1ccc(COC(=O)CCN=C2NS(=O)(=O)c3ccccc32)cc1	none
O=C(COc1ccc2c(c1)OCO2)NC12CC3CC(CC(C3)C1)C2	none (no result: KCNQ2 pot)
COc1ccc(NC(=S)N2CCN(S(=O)(=O)c3ccccc3)CC2)cc1	none (no result: KCNQ2 pot)
O=[N+]([O-])c1cc(Cl)cc(/C=N/NC(=S)Nc2ccc(S(=O)(=O)N3CCOCC3)cc2)c1O	KCNQ2 pot 18 | Kir21 conf inh inactive | HEK293 ctr inactive | CHO-K1 ctr 3.6 | KCNQ1 pot spec inactive | KCNQ2 pot conf 39 | Kir2-1 sel inactive | KCNQ2 W236L pot 3.7%
COc1ccc(-c2csc(NC(=S)NC(=O)c3ccco3)n2)cc1	none
CCn1c(C)c(C)c2cc(C(=O)N3CCCC3)ccc21	none
COc1ccccc1NC(=O)C1CC(O)CN1C(=O)Oc1ccccc1 (stereo not drawn)	none (no result: KCNQ2 pot)
COc1ccc(-c2nc(N3CCCCCC3)sc2C(=O)c2ccccc2)cc1	none (no result: KCNQ2 pot)
CN(CC(=O)Nc1ccc(F)cc1)C(=O)COC(=O)C1CCN(c2ccc(C(F)(F)F)cn2)CC1	KCNQ2 pot 13.1 | Kir21 conf inh inactive | HEK293 ctr inactive | CHO-K1 ctr 79.3 | KCNQ1 pot spec inactive | KCNQ2 pot conf 17.6 | Kir2-1 sel inactive | KCNQ2 W236L pot inactive
O=C(NCc1ccc(Cl)cc1Cl)Nc1ccccc1	KCNQ2 pot 10.7 | Kir21 conf inh inactive | HEK293 ctr inactive | CHO-K1 ctr inactive | KCNQ1 pot spec 4.9 | KCNQ2 pot conf 29.2 | Kir2-1 sel inactive | KCNQ2 W236L pot 9.9%
OCCN1CCN(CCCN2c3ccccc3Sc3ccc(Cl)cc32)CC1	none (no result: KCNQ2 pot)
CSc1ccc(CNCC(O)c2ccccc2)cc1 (stereo not drawn)	none (no result: KCNQ2 pot) | Kir21 conf inh 59% | HEK293 ctr inactive
Cc1cc(=O)[nH]c2ccc(Cl)cc12	none
CCC1(C)Cc2c(sc3nnn(CC(=O)Nc4ccccc4)c(=O)c23)CO1 (stereo not drawn)	KCNQ2 pot 19 | Kir21 conf inh inactive | HEK293 ctr inactive | CHO-K1 ctr inactive | KCNQ1 pot spec 27 | KCNQ2 pot conf 41 | Kir2-1 sel inactive | KCNQ2 W236L pot inactive

Compound activity (PubChem BioAssay)
